# Source: PubChem BioAssay (NCATS)
# Records with an inconclusive call do not appear. Entries that show only a call come without a potency. Values without a mark were called inactive. Activity calls are given as the source filed them. The call rests on the fitted dose curve; in most records, active means well fitted inhibition curve with a large enough effect; inconclusive means small, poorly fitted or top-dose-only effect; inactive means flat fitted curve, though single readings scatter.
# Target: Glutathione peroxidase 1 (Homo sapiens) (UniProt P07203)
# Assay: Primary qHTS Assay for Inhibitors of Recombinant Selenoprotein Glutathione Peroxidase 1 (GPX1) (AID 1845191); further: nearly all actives have a fitted effect of over 65% in size
# Conditions: recombinant GPX1, GR-coupled NADPH fluorescence, 15 min; series mostly up to 48.8 µM; activity, negative = inhibition: at the top concentration
# Method in brief: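 10 nM GPX1 + cpd, 30 min RT; start w/ 1 mM GSH, 0.5 mM cumene hydroperoxide, 0.5 mM NADPH, 100 nM GR, 0.01% BSA; buffer 50 mM Tris-HCl pH 7.5, 2 mM EDTA, 150 mM NaCl; Fl 340/450, 0 & 15 min.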
# Glutathione peroxidase 1 (Homo sapiens), sequence (P07203 whole entry, looked up): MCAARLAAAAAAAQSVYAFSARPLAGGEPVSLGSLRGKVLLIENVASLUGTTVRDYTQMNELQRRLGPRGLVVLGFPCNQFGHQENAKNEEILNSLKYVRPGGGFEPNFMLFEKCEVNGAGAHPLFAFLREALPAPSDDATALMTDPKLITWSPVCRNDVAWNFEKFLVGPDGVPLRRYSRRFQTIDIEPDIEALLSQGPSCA
Structure (SMILES),Potency,outcome,"activity, negative = inhibition [%]"
C[C@](N)(Cc1ccc(O)c(O)c1)C(=O)O,inactive,,
CC(C)NCC(O)COc1ccc(CCOCC2CC2)cc1 (centres undefined),inactive,,
NC(=O)OCC(COC(N)=O)c1ccccc1,inactive,,
CCOC(=O)C(C)(C)Oc1ccc(Cl)cc1,inactive,,
O=C(Nc1ccc([N+](=O)[O-])cc1Cl)c1cc(Cl)ccc1O,inactive,,
CC1(CN2CCC(n3c(=O)[nH]c4ccccc43)CC2)OCc2ccccc2-n2cccc21 (centres undefined),,inactive,
CS(=O)(=O)CCNCc1ccc(-c2ccc3ncnc(Nc4ccc(OCc5cccc(F)c5)c(Cl)c4)c3c2)o1,inactive,,
Cc1ccccc1N1C(=O)c2cc(S(N)(=O)=O)c(Cl)cc2NC1C (centres undefined),inactive,,
Cn1c(=O)c2[nH]cnc2n(C)c1=O,inactive,,
N[C@@H](Cc1c[nH]c2ccc(O)cc12)C(=O)O,inactive,,
CN(CCOc1ccc(NS(C)(=O)=O)cc1)CCc1ccc(NS(C)(=O)=O)cc1,inactive,,
O=C(c1ccc(OCCN2CCCCC2)cc1)c1c(-c2ccc(O)cc2)sc2cc(O)ccc12,inactive,,
CN1CCC(=C2c3ccccc3C=Cc3ccccc32)CC1,inactive,,
CC12CC3CC(C)(C1)CC(N)(C3)C2,inactive,,
Cc1cc(C(C)(C)C)cc(C)c1CC1=NCCN1,inactive,,
CC(C(=O)O)c1cccc(C(=O)c2ccccc2)c1 (centres undefined),inactive,,
O=C(C1CCCCC1)N1CC(=O)N2CCc3ccccc3C2C1 (centres undefined),inactive,,

Structure (SMILES),Potency,outcome,"activity, negative = inhibition [%]"
COc1ccc2c(c1)c(CC(=O)O)c(C)n2C(=O)c1ccc(Cl)cc1,inactive,,
Clc1ccc(C(c2ccccc2Cl)C(Cl)Cl)cc1 (centres undefined),inactive,,
CN1C(C(=O)Nc2ccccn2)=C(O)c2ccccc2S1(=O)=O,inactive,,
CNCCCC12CCC(c3ccccc31)c1ccccc12,inactive,,
Fc1ccc([C@@H]2CCNC[C@H]2COc2ccc3c(c2)OCO3)cc1,inactive,,
CCC1(c2ccccc2)C(=O)NCNC1=O,inactive,,
CN1CCN2c3ccccc3Cc3ccccc3C2C1 (centres undefined),inactive,,
Clc1ccc2c(c1)C(N1CCNCC1)=Nc1ccccc1O2,inactive,,
C[C@@H]1CC(=O)NN=C1c1ccc(NN=C(C#N)C#N)cc1,,inactive,
COc1ccc(CCN(C)CCCC(C#N)(c2ccc(OC)c(OC)c2)C(C)C)cc1OC (centres undefined),inactive,,
CN1CCC(=C2c3ccccc3CC(=O)c3sccc32)CC1,inactive,,
Cc1ccc(-c2cc(C(F)(F)F)nn2-c2ccc(S(N)(=O)=O)cc2)cc1,inactive,,
CC[N+](CC)(CC)CCOc1cccc(OCC[N+](CC)(CC)CC)c1OCC[N+](CC)(CC)CC,inactive,,
COc1cc2nc(N(C)CCCNC(=O)C3CCCO3)nc(N)c2cc1OC (centres undefined),,,-19.3
Nc1nnc(-c2cccc(Cl)c2Cl)c(N)n1,inactive,,
O=C1Cc2cc(CCN3CCN(c4nsc5ccccc45)CC3)c(Cl)cc2N1,inactive,,
CN1C2CCC1CC(OC(=O)C(CO)c1ccccc1)C2 (centres undefined),inactive,,
